Results on seven compounds are retold here after PubChem BioAssay (EPA / NIEHS).

Activity calls are given as the source filed them. The calls were made as follows: active = hit-call score of the fitted dose curve at least 0.9, where 1 is the maximum; inactive = score below 0.9.

Assay [1] deals with CCAAT/enhancer-binding protein beta (Homo sapiens) (UniProt P17676). Put plainly: ATG_C_EBP_CIS: Attagene CIS-FACTORIAL HepG2 Assay for human CCAAT/Enhancer Binding Protein (C/EBP) beta (AID 2282927). The conditions noted are these: HepG2 Attagene cis-factorial transcription factor reporter; actives raise or lower the signal. The procedure, abridged:
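HepG2 transiently transfected with multiplexed reporter units under cis-regulatory promoters reporting endogenous C/EBPb activity. After 24 h exposure, reporter mRNA assayed by RT-PCR, fluorescent labelling, HpaI digestion and capillary electrophoresis; bidirectional fitting versus DMSO.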

Assay [2] is described as follows: ATG_DR4_LXR_CIS: Attagene CIS-FACTORIAL HepG2 Assay for human Liver X Receptor (LXR), DR4 submotif (AID 2282929). The following applies: HepG2 Attagene DR4 cis-reporter, mRNA transcription; actives raise or lower the signal. The procedure, abridged: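 Total RNA from 24 h-treated, MRTU-transfected HepG2 cells underwent reverse transcription, PCR, fluorescent primer extension and restriction digestion before capillary electrophoresis. Both increases and decreases in reporter signal were fitted against DMSO.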

The nature of assay [3]: ATG_AP_2_CIS: Attagene CIS-FACTORIAL HepG2 Assay for human Activator Protein 2 (AP-2) (AID 2282932). The conditions noted are these: HepG2 AP-2 cis-reporter, Attagene transcription factor profiling; actives raise or lower the signal. A digest of the protocol: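 Liver-derived HepG2 line, cis-reporter system measuring endogenous factors; 24 h dosing; reporter mRNA detected by fluorescent RT-PCR and capillary electrophoresis.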

For assay [4], the target named is Transcription factor E2F1 (Homo sapiens) (UniProt Q01094). Kind of assay: ATG_E2F_CIS: Attagene CIS-FACTORIAL HepG2 Assay for human E2F Transcription Factor 1 (AID 2282935). The following applies: HepG2 Attagene cis-reporter, E2F reporter RNA transcripts; actives raise or lower the signal. The procedure, abridged:
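Liver-derived HepG2 cells expressing transfected promoter-driven reporter units received test chemical for 24 hours. Signal gains or losses were fitted bidirectionally against DMSO.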

Assay [5] can be described thus: ATG_E_Box_CIS: Attagene CIS-FACTORIAL HepG2 Assay for human Enhancer Box (E-box) (AID 2282936). The conditions noted are these: HepG2 E-box cis-reporter transcription, actives raise or lower the signal. A digest of the protocol:
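In this cell-based setup, HepG2 cells bearing transfected promoter-driven reporter units were exposed to chemicals for 24 h; reporter transcripts were amplified, 6-FAM-labelled, cut with HpaI and sized by capillary electrophoresis.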

Assay [6] is described as follows: ATG_M_19_CIS: Attagene CIS-FACTORIAL HepG2 Assay for M19 Transcription Factor (Internal Marker) (AID 2282939). The conditions noted are these: HepG2 Attagene CIS-FACTORIAL M19 internal marker reporter; actives raise or lower the signal. The procedure, abridged:
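Chemical-treated HepG2 (24 h) with MRTU constructs; reporter transcripts detected by fluorescent RT-PCR fragment analysis on capillary electrophoresis. Internal background marker, DMSO as baseline.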

Assay [7] in a line: ATG_GLI_CIS: Attagene CIS-FACTORIAL HepG2 Assay for human Zinc Finger Protein GLI1 (AID 2282945). The following applies: HepG2, Attagene cis-factorial reporter mRNA, GLI element; actives raise or lower the signal. The procedure, abridged: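 Transiently transfected HepG2 cells report endogenous transcription factor activity via cis-element-driven reporter units. After 24 h compound exposure, reporter mRNA was measured by RT-PCR with capillary electrophoresis; bidirectional fitting against DMSO baseline.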

Assay [8] is described as follows: ATG_ISRE_CIS: Attagene CIS-FACTORIAL HepG2 Assay for human Interferon Regulatory Factor 1 (IRF1) binding to an Interferon-Stimulated Response Element (ISRE) (AID 2282948). The conditions noted are these: HepG2 ISRE cis-reporter (Attagene), mRNA transcription readout; actives raise or lower the signal. The procedure, abridged: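 Endogenous transcription factor activity read as reporter transcript abundance via RT-PCR and capillary electrophoresis. HepG2 cells transiently transfected, 24 h chemical exposure. Gain or loss fitted against DMSO baseline.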

Assay [9] in a line: ATG_M_32_CIS: Attagene CIS-FACTORIAL HepG2 Assay for M32 Transcription Factor (Internal Marker) (AID 2282949).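 Also: background control marker of the multiplexed CIS panel rather than a real target.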 The conditions noted are these: HepG2 Attagene cis-factorial M32 reporter, mRNA; actives raise or lower the signal. A digest of the protocol:
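HepG2 transfectants (cis-regulated reporter transcription units) dosed 24 h. Reporter mRNA by RT-PCR plus CE, analysed as gain or loss relative to DMSO.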

A short description of assay [10]: ATG_PXRE_CIS: Attagene CIS-FACTORIAL HepG2 Assay for human Pregnane X Receptor Element (PXRE) (AID 2282957). The following applies: HepG2 Attagene CIS-FACTORIAL PXRE reporter, mRNA; actives raise or lower the signal. The procedure, abridged:
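Bidirectional activity, baselined to DMSO, derived from reporter mRNA fluorescence (RT-PCR plus capillary electrophoresis) in HepG2 cells bearing cis-promoter reporter units, 24 h exposure.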

Assay [11] in a line: ATG_Sox_CIS: Attagene CIS-FACTORIAL HepG2 Assay for human SRY-box transcription factor (SOX) (AID 2282960). The following applies: HepG2 Attagene cis-factorial SOX reporter, mRNA; actives raise or lower the signal. The procedure, abridged: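 HepG2, cis reporter units, 24 h exposure. Reporter mRNA: RT-PCR → FAM labelling → HpaI → CE fluorescence. Bidirectional fit vs DMSO.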

Assay [12] concerns the target Transcription factor Sp1 (Homo sapiens) (UniProt P08047). Put plainly: ATG_Sp1_CIS: Attagene CIS-FACTORIAL HepG2 Assay for human Specificity Protein 1 (Sp1) (AID 2282961). The following applies: HepG2 Sp1 cis-reporter transcription, actives raise or lower the signal. A digest of the protocol:
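Liver-derived HepG2 cells, cis-element reporter library, 24 h treatment; RNA isolated, cDNA amplified with reporter-specific primers, FAM-labeled fragments sized on capillary analyzer. DMSO baseline, bidirectional curve fit.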

Assay [13] has as its target Signal transducer and activator of transcription 3 (Homo sapiens) (UniProt P40763). Kind of assay: ATG_STAT3_CIS: Attagene CIS-FACTORIAL HepG2 Assay for human Signal Transducer and Activator of Transcription 3 (STAT3) (AID 2282963). The following applies: HepG2, Attagene cis-factorial STAT3 reporter transcription; actives raise or lower the signal. A digest of the protocol:
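Fluorescence intensity of 6-FAM-labelled reporter fragments, separated by capillary electrophoresis after RT-PCR, gave the signal. Cells were HepG2 transfected with cis-element reporter units and treated 24 h; fitting was bidirectional relative to DMSO.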

Assay [14] in a line: ATG_TA_CIS: Attagene CIS-FACTORIAL HepG2 Assay for human TA Basal Promoter (AID 2282964). The conditions noted are these: HepG2 Attagene CIS-factorial TA basal promoter reporter; actives raise or lower the signal. The procedure, abridged: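 Background internal-marker endpoint from a 52-component HepG2 cis-reporter panel. Cells treated 24 h; reporter transcripts quantified via RT-PCR and CE fluorescence against DMSO baseline.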

Assay [15] can be described thus: ATG_TCF_b_cat_CIS: Attagene CIS-FACTORIAL HepG2 Assay for human T-Cell-Factor with beta-catenin (TCF/b-cat) (AID 2282965). The conditions noted are these: HepG2 TCF/beta-catenin cis-reporter transcription, actives raise or lower the signal. The procedure, abridged:
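HepG2 cells transiently transfected with cis-promoter-driven multiplexed reporter units; reporter mRNA measured 24 h after dosing by RT-PCR, FAM labelling, HpaI digestion and capillary electrophoresis. Bidirectional fitting relative to DMSO baseline.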

Assay [16] in a line: ATG_TAL_CIS: Attagene CIS-FACTORIAL HepG2 Assay for human TAL Basal Promoter (AID 2282966).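 Also: background control endpoint measuring basal TAL promoter reporter mRNA not a specific factor.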 The following applies: HepG2 Attagene cis-factorial TAL promoter reporter; actives raise or lower the signal. A digest of the protocol: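 Human hepatoma HepG2 cells, transfected with promoter-regulated reporter units, were treated 24 h. Reporter transcript levels, measured through RT-PCR and capillary electrophoresis, were fitted for gain or loss relative to DMSO.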

Assay [17] addresses X-box-binding protein 1 (Homo sapiens) (UniProt P17861). Put plainly: ATG_Xbp1_CIS: Attagene CIS-FACTORIAL HepG2 Assay for human X-box Binding Protein 1 (XBP1) (AID 2282972). The conditions noted are these: HepG2 XBP1 cis-element reporter, Attagene multiplex; actives raise or lower the signal. The procedure, abridged:
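Reporter transcripts were quantified by RT-PCR with fluorescent primer extension and capillary electrophoresis after 24 h chemical exposure. Cells: transiently transfected HepG2 carrying cis-regulated reporter constructs; data fitted bidirectionally relative to DMSO.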

Assay [18] has as its target Transcriptional activator Myb (Homo sapiens) (UniProt P10242). Kind of assay: ATG_Myb_CIS: Attagene CIS-FACTORIAL HepG2 Assay for human Myeloblastosis (Myb) Proto-Oncogene Transcription Factor (AID 2282986). The following applies: HepG2 Attagene CIS-FACTORIAL Myb reporter transcription; actives raise or lower the signal. The procedure, abridged:
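After 24 h of compound dosing, total RNA from transfected HepG2 cells is reverse-transcribed and the reporter sequences amplified, labeled and separated by capillary electrophoresis. Values come from bidirectional fitting against DMSO.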

In assay [19] the target is Myc proto-oncogene protein (Homo sapiens) (UniProt P01106). Kind of assay: ATG_Myc_CIS: Attagene CIS-FACTORIAL HepG2 Assay for human Myelocytomatosis (Myc) Proto-Oncogene Transcription Factor (AID 2282990). The following applies: HepG2, Attagene cis-reporter transcription factor activity; actives raise or lower the signal. The procedure, abridged:
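Transiently transfected HepG2 cells bearing cis-promoter reporter units for endogenous transcription factors; 24 h exposure. Reporter mRNA measured by RT-PCR, 6-FAM primer extension, HpaI cut and capillary electrophoresis; bidirectional fit relative to DMSO.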

Assay [20] is described as follows: ATG_Oct_MLP_CIS: Attagene CIS-FACTORIAL HepG2 Assay for human Octamer-Binding Transcription Factor (Oct) (AID 2282993). The following applies: HepG2 Attagene cis-factorial Oct reporter, mRNA; actives raise or lower the signal. The procedure, abridged: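 Using HepG2 cells bearing transfected cis-reporter constructs, mRNA induction was read after 24 h by fluorescent RT-PCR and capillary electrophoresis, with DMSO defining baseline for gain- or loss-of-signal fits.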

Chain of Myc proto-oncogene protein (Homo sapiens) (P01106 whole entry, looked up): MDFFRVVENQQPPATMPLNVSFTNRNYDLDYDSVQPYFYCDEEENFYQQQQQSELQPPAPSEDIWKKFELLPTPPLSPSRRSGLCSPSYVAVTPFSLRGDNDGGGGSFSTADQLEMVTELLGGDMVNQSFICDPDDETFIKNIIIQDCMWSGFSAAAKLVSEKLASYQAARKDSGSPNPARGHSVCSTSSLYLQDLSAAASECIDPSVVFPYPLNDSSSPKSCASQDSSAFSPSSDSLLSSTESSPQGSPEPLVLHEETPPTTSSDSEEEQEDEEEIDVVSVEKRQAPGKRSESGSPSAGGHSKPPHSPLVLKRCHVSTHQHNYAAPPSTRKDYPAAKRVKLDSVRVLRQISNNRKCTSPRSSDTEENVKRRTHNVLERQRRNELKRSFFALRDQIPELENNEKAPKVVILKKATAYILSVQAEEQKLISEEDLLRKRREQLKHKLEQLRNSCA
Chain of Transcription factor Sp1 (Homo sapiens) (P08047 whole entry, looked up, the tested form may be a part): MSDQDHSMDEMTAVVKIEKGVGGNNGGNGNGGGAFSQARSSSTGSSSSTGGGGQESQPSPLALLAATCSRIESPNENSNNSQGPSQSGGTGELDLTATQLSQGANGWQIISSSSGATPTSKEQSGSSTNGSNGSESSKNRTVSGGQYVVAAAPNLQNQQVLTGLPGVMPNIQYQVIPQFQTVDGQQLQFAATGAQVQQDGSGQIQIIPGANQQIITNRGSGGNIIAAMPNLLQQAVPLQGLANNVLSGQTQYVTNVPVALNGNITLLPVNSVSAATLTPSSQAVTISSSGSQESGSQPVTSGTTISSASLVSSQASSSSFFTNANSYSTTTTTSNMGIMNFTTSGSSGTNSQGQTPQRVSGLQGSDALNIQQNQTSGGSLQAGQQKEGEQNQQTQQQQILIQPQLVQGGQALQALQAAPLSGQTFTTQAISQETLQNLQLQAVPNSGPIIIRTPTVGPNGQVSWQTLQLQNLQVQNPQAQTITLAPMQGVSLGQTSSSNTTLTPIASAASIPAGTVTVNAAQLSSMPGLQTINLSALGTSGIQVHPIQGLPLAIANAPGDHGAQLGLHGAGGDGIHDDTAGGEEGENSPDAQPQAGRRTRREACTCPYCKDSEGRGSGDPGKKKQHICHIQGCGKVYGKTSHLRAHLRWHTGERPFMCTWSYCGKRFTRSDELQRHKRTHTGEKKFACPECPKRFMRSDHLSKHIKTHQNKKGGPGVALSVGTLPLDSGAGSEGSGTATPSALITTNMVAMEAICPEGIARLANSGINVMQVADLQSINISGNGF
Chain of X-box-binding protein 1 (Homo sapiens) (P17861 whole entry, looked up): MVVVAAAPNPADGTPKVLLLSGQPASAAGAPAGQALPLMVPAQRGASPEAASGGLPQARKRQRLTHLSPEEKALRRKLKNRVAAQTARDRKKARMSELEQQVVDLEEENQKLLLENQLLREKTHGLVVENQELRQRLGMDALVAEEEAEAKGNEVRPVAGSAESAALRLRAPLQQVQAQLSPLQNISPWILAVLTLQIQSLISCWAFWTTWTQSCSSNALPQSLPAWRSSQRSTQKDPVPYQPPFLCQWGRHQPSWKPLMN
Chain of Transcription factor E2F1 (Homo sapiens) (Q01094 whole entry, looked up): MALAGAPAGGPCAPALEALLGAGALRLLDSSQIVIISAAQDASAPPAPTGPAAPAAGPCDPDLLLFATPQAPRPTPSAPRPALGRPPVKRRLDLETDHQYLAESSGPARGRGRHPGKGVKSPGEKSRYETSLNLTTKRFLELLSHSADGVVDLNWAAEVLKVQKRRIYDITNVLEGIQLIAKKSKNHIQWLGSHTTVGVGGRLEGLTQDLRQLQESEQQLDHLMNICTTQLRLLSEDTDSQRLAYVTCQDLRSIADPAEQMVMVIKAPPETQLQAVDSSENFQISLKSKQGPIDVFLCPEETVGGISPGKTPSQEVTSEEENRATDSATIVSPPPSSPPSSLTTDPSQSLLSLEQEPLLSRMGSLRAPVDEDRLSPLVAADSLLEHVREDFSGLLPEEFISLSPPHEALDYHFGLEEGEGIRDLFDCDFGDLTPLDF
Chain of Signal transducer and activator of transcription 3 (Homo sapiens) (P40763 whole entry, looked up, the tested form may be a part): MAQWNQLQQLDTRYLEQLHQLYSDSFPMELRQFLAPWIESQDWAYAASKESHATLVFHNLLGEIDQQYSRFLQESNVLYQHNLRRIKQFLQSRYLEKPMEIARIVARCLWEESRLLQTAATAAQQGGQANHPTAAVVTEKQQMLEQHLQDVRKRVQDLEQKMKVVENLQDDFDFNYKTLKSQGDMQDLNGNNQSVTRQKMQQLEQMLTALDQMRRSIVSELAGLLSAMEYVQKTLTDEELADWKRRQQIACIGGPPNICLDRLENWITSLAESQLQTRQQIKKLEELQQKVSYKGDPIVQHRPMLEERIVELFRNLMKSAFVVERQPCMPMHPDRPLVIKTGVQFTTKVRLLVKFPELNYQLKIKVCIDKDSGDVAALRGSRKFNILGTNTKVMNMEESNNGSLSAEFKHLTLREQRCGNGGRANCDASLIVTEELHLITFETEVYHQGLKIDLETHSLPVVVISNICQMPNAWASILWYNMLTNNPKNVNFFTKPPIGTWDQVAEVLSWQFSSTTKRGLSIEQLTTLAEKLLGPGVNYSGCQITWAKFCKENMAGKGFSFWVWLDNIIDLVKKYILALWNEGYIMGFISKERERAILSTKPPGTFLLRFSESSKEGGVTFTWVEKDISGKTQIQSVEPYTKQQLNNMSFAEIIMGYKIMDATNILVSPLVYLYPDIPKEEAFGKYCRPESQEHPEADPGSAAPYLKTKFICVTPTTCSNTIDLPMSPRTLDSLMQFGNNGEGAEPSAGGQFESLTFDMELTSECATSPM
Chain of CCAAT/enhancer-binding protein beta (Homo sapiens) (P17676 whole entry, looked up): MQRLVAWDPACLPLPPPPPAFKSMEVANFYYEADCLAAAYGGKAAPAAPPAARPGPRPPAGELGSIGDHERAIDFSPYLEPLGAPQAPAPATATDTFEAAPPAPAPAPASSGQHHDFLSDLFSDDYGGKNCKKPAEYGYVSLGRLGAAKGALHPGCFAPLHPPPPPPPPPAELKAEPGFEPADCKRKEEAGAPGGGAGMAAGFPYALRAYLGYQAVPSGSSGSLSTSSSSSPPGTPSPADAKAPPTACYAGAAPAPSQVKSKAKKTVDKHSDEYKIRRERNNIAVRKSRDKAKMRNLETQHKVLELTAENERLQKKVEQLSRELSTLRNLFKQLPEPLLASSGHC
Chain of Transcriptional activator Myb (Homo sapiens) (P10242 whole entry, looked up): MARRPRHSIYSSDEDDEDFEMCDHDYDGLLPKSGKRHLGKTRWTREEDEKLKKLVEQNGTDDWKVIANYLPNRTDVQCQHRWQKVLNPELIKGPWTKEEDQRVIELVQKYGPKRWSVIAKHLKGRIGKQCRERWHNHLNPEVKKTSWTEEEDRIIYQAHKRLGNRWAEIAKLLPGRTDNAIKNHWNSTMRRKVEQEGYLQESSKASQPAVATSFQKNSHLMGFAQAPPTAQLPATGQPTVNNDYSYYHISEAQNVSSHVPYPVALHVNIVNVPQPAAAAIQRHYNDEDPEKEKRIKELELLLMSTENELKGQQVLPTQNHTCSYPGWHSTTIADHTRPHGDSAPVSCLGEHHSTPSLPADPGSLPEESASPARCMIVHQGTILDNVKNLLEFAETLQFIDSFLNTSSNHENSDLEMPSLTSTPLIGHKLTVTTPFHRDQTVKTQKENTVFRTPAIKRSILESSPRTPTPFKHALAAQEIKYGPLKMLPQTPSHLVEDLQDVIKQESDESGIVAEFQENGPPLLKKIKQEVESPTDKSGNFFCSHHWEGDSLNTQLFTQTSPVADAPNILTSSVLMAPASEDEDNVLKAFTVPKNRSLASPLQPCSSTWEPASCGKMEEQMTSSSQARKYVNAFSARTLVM

On to `Nc1ccccc1C(=O)OCCc1ccccc1`, for which the outcome in assay [1], in assay [2], in assay [3], in assay [4], in assay [5] and in [6] was inactive. Besides, the compound was classed as inactive in [7], in [8], in assay [9], in assay [11], in [12] and in assay [13]. Further, the compound was classed as inactive in assay [14], in [15], in assay [17], in assay [18], in [19] and in assay [20]. Further, the figures for the AC50 in assay [10] and in assay [16] were 12.3 µM (active) and 33.4 µM (active), respectively.

For `CCOC(=O)C1OC1(C)c1ccccc1` (stereo not given), the result in assay [1], in assay [2], in [3], in assay [4], in assay [5] and in assay [6] was inactive. In addition, the result in assay [7], in assay [8], in assay [9], in assay [11], in [12] and in assay [13] was inactive. Besides, the result in assay [14], in assay [15], in [16], in assay [17], in assay [18] and in assay [19] was inactive. Besides, the compound was called inactive in [20]. In addition, the AC50 (commonly the concentration at which the activity in the assay is half-maximal) in [10] was 100 µM (active).

Take `[CH3][Sn]([CH3])([Cl])[Cl]`: the result in assay [1], in assay [2], in assay [3], in assay [4], in assay [5] and in [6] was inactive. Also, the compound was classed as inactive in assay [7], in assay [8], in [9], in assay [10], in assay [11] and in assay [12]. Moreover, the call in assay [13], in [14], in [15], in assay [16], in [17] and in [18] was inactive. Moreover, the outcome in assay [19] and in [20] was inactive.

With `[CH3][Sn]([Cl])([Cl])[Cl]`, the result in assay [1], in assay [2], in [3], in assay [4], in assay [5] and in assay [6] was inactive. The call in assay [7], in assay [8], in assay [9], in [10], in assay [11] and in [12] was inactive. The compound was called inactive in assay [13], in [14], in assay [15], in assay [16], in assay [17] and in assay [18]. Moreover, the outcome in assay [19] and in [20] was inactive.

Take `CCCOC(=O)c1ccccc1C(=O)OCCC`: the result in assay [1], in assay [2], in [3], in assay [4], in [5] and in assay [6] was inactive. Also, the outcome in [7], in [8], in assay [9], in assay [11], in assay [12] and in assay [13] was inactive. In addition, the result in assay [14], in assay [15], in assay [16], in [17], in [18] and in assay [19] was inactive. In assay [20], the call was inactive. The AC50 in [10] was 28.9 µM (active).

For `N#Cc1cccc(C#N)c1`, the outcome in assay [1], in assay [2], in [3], in assay [4], in [5] and in assay [6] was inactive. The compound was classed as inactive in assay [7], in assay [8], in assay [9], in assay [10], in assay [11] and in assay [12]. For the same compound, the call in assay [13], in assay [14], in assay [15], in [16], in assay [17] and in assay [18] was inactive. The compound was called inactive in assay [19] and in assay [20].

Turning to `C=C(Cl)Cl`, the outcome in assay [1], in assay [2], in [3], in assay [4], in assay [5] and in [6] was inactive. For the same compound, the compound was classed as inactive in assay [7], in assay [8], in [9], in assay [11], in [12] and in assay [13]. The result in [14], in assay [15], in assay [16], in assay [17], in assay [18] and in [19] was inactive. Further, the result in [20] was inactive. The AC50 in [10] was 50.8 µM (active).
